The list is not random: actives were taken first. Their share in the collection is about 19%.
TDP1 cell noCPT – qHTS for Inhibitors of human tyrosyl-DNA phosphodiesterase 1 (TDP1): qHTS in cells in absence of CPT; 15% of 420,000 active; DT40 Tdp1-/- hTDP1 cells, no CPT, ATP luminescence, 48 h; Potency, µM (titrated, usually from 46.2 µM), for inactives: at the highest dose activity change, negative = growth inhibition, usual class: inhibitors; further: potency means the concentration at half of the fitted maximal effect; on the % scale 0 is the no-effect control and ±100 the full control effect; nearly all actives have a fitted effect of over 55% in size
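Seeded 400 DT40-hTDP1 cells/well (vehicle DMSO, no 20 nM CPT); pinned compounds; ≥48 hr at 37 °C; CellTiter-Glo luminescence as viability measure.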
TDP1 block – inhibitors of human tyrosyl-DNA phosphodiesterase TDP1; Q9NUW8; recombinant TDP1, AlphaScreen DNA substrate cleavage; Potency, µM (highest dose often 130 µM), without a hit: at the highest dose activity change, negative = inhibition, most hits filed as inhibitors; 0.28% of 350,000 active; AID 485290; further: potency means the concentration at half of the fitted maximal effect; on the % scale 0 is the no-effect control and ±100 the full control effect; nearly all actives have a fitted effect of over 40% in size
Target sequence (Q9NUW8 whole entry, looked up): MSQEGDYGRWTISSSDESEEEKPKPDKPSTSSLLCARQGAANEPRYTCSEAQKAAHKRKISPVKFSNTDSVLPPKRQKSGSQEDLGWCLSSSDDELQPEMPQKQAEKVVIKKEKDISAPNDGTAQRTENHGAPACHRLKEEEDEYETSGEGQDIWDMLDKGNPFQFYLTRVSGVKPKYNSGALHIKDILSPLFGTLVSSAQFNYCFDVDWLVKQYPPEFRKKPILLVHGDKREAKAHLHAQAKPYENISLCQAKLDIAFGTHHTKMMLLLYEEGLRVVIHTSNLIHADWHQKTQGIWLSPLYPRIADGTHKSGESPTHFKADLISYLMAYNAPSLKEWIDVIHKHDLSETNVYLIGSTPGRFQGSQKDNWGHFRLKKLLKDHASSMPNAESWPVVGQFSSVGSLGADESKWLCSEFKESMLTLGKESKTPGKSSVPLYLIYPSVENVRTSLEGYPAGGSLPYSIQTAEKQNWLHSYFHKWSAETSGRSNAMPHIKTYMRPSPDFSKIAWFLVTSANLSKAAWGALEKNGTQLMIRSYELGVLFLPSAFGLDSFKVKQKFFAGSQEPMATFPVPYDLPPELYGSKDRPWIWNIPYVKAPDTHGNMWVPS
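E. coli-derived human Tdp1, 1 nM final. Cpd preinc 15 min RT; substrate 15 nM final, 5 min RT; AS bead mix 10 ug/ml final, 10 min RT. Signal loss = tyrosine-FITC cleavage. No-enzyme wells = max signal.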
HepG2 viability – kills HepG2 cells in TGF-b inhibitor counter-screen | HepG2 CAGA-GFP viability, ATP luminescence, 18 h | 0.76% of 410,000 active | Potency, µM (highest dose often 46.1 µM), for inactives: at the top dose activity change, negative = cytotoxicity, hits mostly cytotoxic; further: potency means the concentration at half of the fitted maximal effect
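CellTiter-Glo luminescence gave cytotoxicity after 18 hours at 37 degrees C. The cells were HepG2 CAGA-GFP in 1% FBS DMEM, stimulated with 500 pg/mL TGF-beta after compound addition. %Activity was normalised to no-cell wells (complete cell-killing) and DMSO (no toxicity), and curves were fitted and classified.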
DT40 TDP1 CPT – DT40-hTDP1 cell growth loss with CPT | Potency, µM (highest dose often 46.2 µM), inactives show top-dose activity change, negative = growth inhibition, actives largely listed as inhibitors | chicken DT40 Tdp1-/-;hTDP1 cells + 20 nM CPT, ATP luminescence, 48 h | 12% of 420,000 active; further: potency means the concentration at half of the fitted maximal effect; on the % scale 0 is the no-effect control and ±100 the full control effect; nearly all actives have a fitted effect of over 55% in size
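Cell growth measured by CellTiter-Glo luminescence after a minimum 48 h, 37 C compound exposure with 20 nM CPT in Tdp1-knockout DT40 cells stably expressing hTDP1, seeded 400/well; qHTS titration format.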
IL-1B inflam inh – inhibitors of inflammasome signaling (IL-1 beta secretion); THP-1 LPS/ATP IL-1B secretion, AlphaLISA, 16 h; hits give low values; activity change, % at 57.5 µM; 4.7% of 360,000 active; in the data active means activity change below about -50%; inconclusive means mostly about -30% to -49%; further: on the % scale 0 is the no-effect control and ±100 the full control effect
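THP-1 cells pretreated 1 hr with compounds (up to 57.5 uM final), then stimulated with LPS (250 ng/mL final) plus ATP (1.25 mM final); secreted IL-1B measured by AlphaLISA after 16 hr, decreased signal indicating inhibition.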
TGFb SMAD3 inh – TGF-b pathway inhibition; HepG2 CAGA-GFP TGF-b/SMAD3 reporter, GFP fluorescence, 18 h; TGF-beta stimulated, 500 pg/mL final; Potency, µM (doses to about 46.1 µM), without a hit: top-dose activity, negative = inhibition, actives largely listed as inhibitors; 1.2% of 410,000 active; further: potency means the concentration at half of the fitted maximal effect; on the % scale 0 is the no-effect control and ±100 the full control effect; nearly all actives have a fitted effect of over 65% in size
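Inhibition of TGF-beta-driven CAGA-GFP reporter expression in HEPG2 cells is measured by cellular GFP fluorescence after 18 h stimulation with 500 pg/mL recombinant TGF-beta in 1% FBS medium at 37 degrees C.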
* hit, by the source's call; ? = inconclusive; · = no result given; [ ] = another dose, or the depositor's remark. Unless noted, the call rests on the fitted dose curve; in most records, active means well fitted curve in the direction sought with a large enough effect; inconclusive means small, poorly fitted or top-dose-only effect, or another doubt; inactive means no such curve, though single readings can be large; an effect the other way counts as inactive or inconclusive.

SMILES	TDP1 cell noCPT	TDP1 block	HepG2 viability	DT40 TDP1 CPT	IL-1B inflam inh	TGFb SMAD3 inh
C=CCn1c(SC(C)C(N)=O)nc2sc(CC)cc2c1=O (stereo not drawn)	?	0%	-13%	-2%	56	-1%
Cc1cc(NC(=O)COc2ccccc2C)ccc1NC(=O)c1ccco1	16µM*	15%	1%	23µM*	-27	0%
COc1ccc(-c2cc(=O)oc3c(C)c(OCC(=O)Nc4cccnc4)ccc23)cc1	-15%	-13%	8%	?	37	0%
CCN1C(=O)/C(=C/C=C2/Sc3ccc4ccccc4c3N2CCO)SC1=S	?	3%	3%	?	9	14%
O=C(NNc1ccccc1F)c1sccc1Cl	?	·	·	-21%	·	·
O=C(C[C@H]1C(=O)N(CCc2ccccc2)C[C@@H]1Cc1ccccc1)Nc1ccccc1	16µM*	·	-25%	16µM*	-24	11µM*
Cc1cc(C)c(Cn2c(C3CC(=O)N(c4ccc(F)cc4)C3)nc3ccccc32)c(C)c1 (stereo not drawn)	?	3%	-22%	-12%	·	?
O=C(/C=C/c1ccco1)NC(=S)Nc1ccc(N2CCCC2)cc1	15µM*	14%	-22%	23µM*	-16	?
Cn1c(-c2c(N)n(-c3ccccc3)c3nc4ccccc4nc23)nc2ccccc21	?	0%	-34%	12µM*	0	-14%
CCn1c(C2CC(=O)N(c3ccc(C)c(C)c3)C2)nc2ccccc21 (stereo not drawn)	18µM*	0%	-34%	?	-16	-29%
CCCCc1c(C)c2ccc(OC)c(/C(C)=N\O)c2oc1=O	18µM*	4%	-22%	?	?	-13%
O=C(NCc1cccc(Cl)c1)C1CCN(S(=O)(=O)c2ccc(F)cc2)CC1	?	6%	-11%	-12%	-8	-3%
O=C(O)c1cc(Oc2ccc([N+](=O)[O-])cc2)cc(Oc2ccc([N+](=O)[O-])cc2)c1	·	10%	·	·	·	·
O=C1C(=Cc2ccc(F)cc2)CCc2ccccc21	21µM*	·	·	16µM*	-13	·
CCC(C)NC(=O)C1CC(=O)N(CCc2ccc(F)cc2)C1 (stereo not drawn)	2%	1%	1%	0%	-10	-4%
CCCCC(Sc1nc(C)c(Cc2ccccc2)c(=O)[nH]1)C(=O)O (stereo not drawn)	-12%	·	8%	-4%	-6	4%
CN(C)c1ccc(N=Nc2ccnc3ccccc23)cc1	22µM*	·	16%	?	·	8%
O=C(COC(=O)C1(c2cccc(F)c2)CCCC1)NCc1cccs1	-3%	-6%	-17%	-20%	3	-1%
Clc1ccc2oc(-c3ccccc3)cc(=NCCCN3CCOCC3)c2c1	?	6%	-40%	?	-91*	?
COc1ccccc1NC(=S)NCc1ccc2c(c1)cc(C)n2C	23µM*	7%	-30%	16µM*	-8	?
CCOc1ccc2nc(SCC(=O)NCc3ccccc3OC)[nH]c2c1	?	-2%	0%	-16%	-7	-1%
CCN(CC(=O)NCc1ccc(Cl)cc1)C(=O)c1ccc(C#N)cc1	?	·	-1%	21µM*	1	-1%

Bioassay records as filed in PubChem BioAssay.
